Data as given in PubChem BioAssay AID1159580 (chemical genetic matrix, 2015).
Values joined by “and” are separate entries in the source; they are usually repeats but may differ in a detail not shown here. Equal entries are not always repeated. About 2,000 (36%) of roughly 5,500 compounds were called active. Not shown: some 18% with an inconclusive outcome. Rule as the data show it: active = normalized growth mostly below about 0.91 (no sharp cut-off); inconclusive = no clear call, values can overlap the other calls; inactive = mostly above about 0.92. The list shows a part of the results.

Experiment: chemical genetic growth profiling, strain panel (AID 1159580);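 also: tested at 20 µM; growth read once vehicle control cultures reached saturation at 30 °C; 1 = growth at the plate median or of vehicle wells; lower values mean less growth of the strain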
Details: S. cerevisiae deletion strains, growth OD

Measured: normalized growth

O=C(COc1ccc(Cl)cc1)N1CCN(Cc2ccc3c(c2)OCO3)CC1
0.773 (active) and 0.983 (inactive): locus YJL095W, strain BCK1, stronger effect = lower value
active: locus YDR502C, strain sam2, stronger effect = lower value 0.908 | locus YGR135W, strain pre9, stronger effect = lower value 0.825 | locus YMR223W, strain ubp8, stronger effect = lower value 0.898 | locus YNL307C, strain MCK1, stronger effect = lower value 0.9 | locus YOR184W, strain ser1, stronger effect = lower value 0.845
inactive: locus YAL013W, strain DEP1, stronger effect = lower value 0.989 | locus YBR021W, strain FUR4, stronger effect = lower value 0.977 | locus YBR229C, strain ROT2, stronger effect = lower value 0.98 | locus YCL029C, strain bik1, stronger effect = lower value 0.979 | locus YDL035C, strain GPR1, stronger effect = lower value 0.93 | locus YDL074C, strain BRE1, stronger effect = lower value 1 | locus YDL101C, strain DUN1, stronger effect = lower value 0.985 | locus YDL134C, strain PPH21, stronger effect = lower value 0.958 | locus YDL185W, strain tfp1, stronger effect = lower value 0.962 | locus YDL192W, strain arf1, stronger effect = lower value 0.945 | locus YDR101C, strain arx1, stronger effect = lower value 1.01 | locus YDR150W, strain NUM1, stronger effect = lower value 0.976 | locus YDR162C, strain NBP2, stronger effect = lower value 0.918 | locus YDR318W, strain mcm21, stronger effect = lower value 0.921 | locus YDR388W, stronger effect = lower value 0.972 | locus YEL061C, strain CIN8, stronger effect = lower value 0.985 | locus YER110C, stronger effect = lower value 0.962 | locus YER155C, strain BEM2, stronger effect = lower value 1.02 | locus YER167W, strain BCK2, stronger effect = lower value 0.987 | locus YGL078C, strain dbp3, stronger effect = lower value 1 | locus YGL086W, strain mad1, stronger effect = lower value 0.973 | locus YGL248W, strain PDE1, stronger effect = lower value 0.983 | locus YGR078C, strain PAC10, stronger effect = lower value 0.952 | locus YGR252W, strain gcn5, stronger effect = lower value 0.938 | locus YHR030C, strain SLT2, stronger effect = lower value 0.954 and 0.981 | locus YHR079C, strain IRE1 (second series), stronger effect = lower value 0.977 | locus YHR079C, strain IRE1, stronger effect = lower value 0.972 | locus YHR094C, strain hxt1, stronger effect = lower value 0.978 | locus YHR129C, strain ARP1, stronger effect = lower value 0.977 | locus YHR200W, strain rpn10, stronger effect = lower value 0.976 | locus YIL066C, strain RNR3, stronger effect = lower value 0.887 | locus YIL073C, strain SPO22, stronger effect = lower value 0.827 | locus YIL125W, strain kgd1, stronger effect = lower value 1 | locus YIR030C, strain dcg1, stronger effect = lower value 0.973 | locus YJL134W, strain LCB3, stronger effect = lower value 0.977 | locus YJL168C, strain set2, stronger effect = lower value 0.98 | locus YJL187C, strain SWE1 (second series), stronger effect = lower value 0.932 | locus YJR043C, strain POL32, stronger effect = lower value 1.08 | locus YJR066W, strain TOR1, stronger effect = lower value 0.916 | locus YJR075W, strain HOC1, stronger effect = lower value 0.943 | locus YKL009W, strain mrt4, stronger effect = lower value 0.987 | locus YKL068W, stronger effect = lower value 0.983 | locus YKL085W, strain MDH1 (second series), stronger effect = lower value 0.98 | locus YKL085W, strain MDH1, stronger effect = lower value 0.98 | locus YKL190W, strain CNB1, stronger effect = lower value 0.976 | locus YKR001C, strain vps1, stronger effect = lower value 1.04 | locus YLR039C, strain RIC1, stronger effect = lower value 0.738 | locus YLR058C, strain SHM2, stronger effect = lower value 0.962 | locus YLR102C, strain apc9, stronger effect = lower value 0.986 | locus YLR113W, strain HOG1, stronger effect = lower value 1 | locus YLR262C, strain YPT6, stronger effect = lower value 0.668 | locus YLR268W, strain sec22, stronger effect = lower value 0.911 | locus YLR330W, strain CHS5, stronger effect = lower value 0.979 | locus YLR342W, strain FKS1 (second series), stronger effect = lower value 0.902 | locus YLR371W, strain rom2, stronger effect = lower value 0.985 | locus YLR418C, strain cdc73, stronger effect = lower value 0.864 | locus YML016C, strain PPZ1, stronger effect = lower value 0.97 | locus YML032C, strain rad52, stronger effect = lower value 0.952 | locus YML124C, strain tub3, stronger effect = lower value 0.998 | locus YMR078C, strain ctf18, stronger effect = lower value 0.971 | locus YMR307W, strain GAS1, stronger effect = lower value 1.01 | locus YNL067W, strain RPL9B, stronger effect = lower value 0.957 | locus YNL183C, strain NPR1, stronger effect = lower value 0.918 | locus YNL233W, strain BNI4, stronger effect = lower value 0.941 | locus YNL250W, strain rad50, stronger effect = lower value 0.981 | locus YNL271C, strain bni1, stronger effect = lower value 0.988 | locus YNL298W, strain CLA4, stronger effect = lower value 0.983 | locus YNL322C, strain KRE1, stronger effect = lower value 0.976 | locus YNR052C, strain pop2, stronger effect = lower value 0.943 | locus YOL012C, strain htz1 1.78 | locus YOL147C, strain pex11, stronger effect = lower value 0.962 | locus YOR061W, strain CKA2, stronger effect = lower value 0.971 | locus YOR069W, strain VPS5, stronger effect = lower value 0.973 | locus YOR136W, strain idh2, stronger effect = lower value 0.992 | locus YOR144C, strain elg1, stronger effect = lower value 0.993 | locus YOR231W, strain MKK1, stronger effect = lower value 0.999 | locus YOR316C, strain cot1, stronger effect = lower value 0.984 | locus YPL055C, strain LGE1, stronger effect = lower value 0.998 | locus YPL241C, strain CIN2, stronger effect = lower value 0.974 | locus YPL256C, strain CLN2, stronger effect = lower value 0.97 | locus YPR119W, strain clb2, stronger effect = lower value 0.989 | locus YPR141C, strain kar3, stronger effect = lower value 0.988 | locus YPR163C, strain tif3, stronger effect = lower value 0.955 | locus YPR167C, strain met16, stronger effect = lower value 0.987 | strain wtn01, stronger effect = lower value 0.905
